{
  "source": "PubChem BioAssay (EPA / NIEHS)",
  "note": "Inconclusive results are not listed. Activity calls are given as the source filed them. How the source made its calls: active means hit-call score of the fitted dose curve at least 0.9, where 1 is the maximum; inconclusive means response in the unintended direction; inactive means score below 0.9.",
  "data": [
    {"target": "human Vitamin D Receptor (VDR), VDR (gene 7421) (UniProt P11473)", "sequence (P11473 whole entry, looked up, the tested form may be a part)": "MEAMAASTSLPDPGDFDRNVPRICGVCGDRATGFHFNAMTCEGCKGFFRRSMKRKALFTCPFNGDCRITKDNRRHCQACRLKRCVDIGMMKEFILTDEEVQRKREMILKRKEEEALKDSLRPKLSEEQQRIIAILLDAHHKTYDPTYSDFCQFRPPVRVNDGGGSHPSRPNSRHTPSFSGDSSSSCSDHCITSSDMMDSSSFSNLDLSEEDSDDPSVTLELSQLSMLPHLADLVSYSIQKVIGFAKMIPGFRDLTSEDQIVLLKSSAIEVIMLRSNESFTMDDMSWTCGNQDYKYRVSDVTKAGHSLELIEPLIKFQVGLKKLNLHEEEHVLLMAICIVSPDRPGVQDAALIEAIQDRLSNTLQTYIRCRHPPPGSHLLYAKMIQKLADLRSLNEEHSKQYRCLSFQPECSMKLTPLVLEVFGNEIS", "assay": "ATG_VDR_TRANS: Attagene TRANS-FACTORIAL HepG2 Assay for human Vitamin D Receptor (VDR) (AID 2283022)", "outline": "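HepG2 cells were transiently transfected with multiple GAL4-UAS reporter units, so signal reflects exogenous chimeric receptor-Gal4 activity. After 24 h compound exposure, reporter mRNA was measured by RT-PCR, fluorescent labelling and capillary electrophoresis, fitted for gain of signal versus DMSO.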", "values": [
      {"compound": "CCOC=C(C(=O)OCC)C(=O)OCC", "outcome": "inactive"},
      {"compound": "FC(F)(F)C(F)(F)C(F)(F)C(F)(F)I", "outcome": "inactive"},
      {"compound": "CC1CCC(C(=O)O)CC1", "note": "(stereo not drawn)", "outcome": "inactive"},
      {"compound": "O=S(=O)(O)c1ccccc1", "outcome": "inactive"},
      {"compound": "CNNCc1ccc(C(=O)NC(C)C)cc1", "outcome": "inactive"},
      {"compound": "O=C(O)C(=O)O", "outcome": "inactive"},
      {"compound": "CC(C)CCOCCC(C)C", "outcome": "inactive"},
      {"compound": "C=Cc1ccc(O)c(OC)c1", "outcome": "inactive"},
      {"compound": "CC(=O)CC(C)C", "outcome": "inactive"},
      {"compound": "CCO[Si](C)(C)OCC", "outcome": "inactive"},
      {"compound": "COc1cc([N+](=O)[O-])ccc1N", "outcome": "inactive"},
      {"compound": "COC(O)c1ccccc1", "note": "(stereo not drawn)", "outcome": "inactive"},
      {"compound": "CCN(CC)CC", "outcome": "inactive"},
      {"compound": "O=C(Nc1cccc([N+](=O)[O-])c1)c1cc2ccccc2cc1O", "outcome": "inactive"},
      {"compound": "COC(=O)CC(C(C)=O)C(=O)OC", "note": "(stereo not drawn)", "outcome": "inactive"},
      {"compound": "CC(C)(C)c1ccc(CCC=O)cc1", "outcome": "inactive"},
      {"compound": "O=C1Cc2ccccc2N1c1c(Cl)cccc1Cl", "outcome": "inactive"},
      {"compound": "C=CC(=O)OCC(CO)(COCC(COC(=O)C=C)(COC(=O)C=C)COC(=O)C=C)COC(=O)C=C", "outcome": "inactive"},
      {"compound": "COc1ccc(C#N)cc1", "outcome": "inactive"},
      {"compound": "O=c1cc(-c2ccccc2)oc2ccc3ccccc3c12", "outcome": "inactive"},
      {"compound": "FCOC(C(F)(F)F)C(F)(F)F", "outcome": "inactive"},
      {"compound": "NS(=O)(=O)O", "outcome": "inactive"},
      {"compound": "CCCCCCCCC1CCC(=O)O1", "note": "(stereo not drawn)", "outcome": "inactive"},
      {"compound": "c1ccc(CNc2ncnc3c2ncn3C2CCCCO2)cc1", "note": "(stereo not drawn)", "outcome": "inactive"},
      {"compound": "Brc1cc(Br)c(Oc2c(Br)cc(Br)c(Br)c2Br)cc1Br", "outcome": "inactive"},
      {"compound": "Cc1ccc(S(=O)(=O)O)cc1", "outcome": "inactive"},
      {"compound": "O=C(F)C(F)(F)C(F)(F)C(F)(F)C(=O)F", "outcome": "inactive"},
      {"compound": "Cc1cc(=O)oc2cc(O)ccc12", "outcome": "inactive"},
      {"compound": "Oc1c(Cl)cc(Cl)cc1Sc1cc(Cl)cc(Cl)c1O", "outcome": "inactive"},
      {"compound": "CCOC(C)=O", "outcome": "inactive"},
      {"compound": "CC1COCc2cc3c(cc21)C(C)(C)C(C)C3(C)C", "note": "(stereo not drawn)", "AC50": "128 µM (active)"},
      {"compound": "NNc1nc(-c2ccc([N+](=O)[O-])cc2)cs1", "outcome": "inactive"},
      {"compound": "CC(=O)Nc1ccc(S(N)(=O)=O)cc1", "outcome": "inactive"},
      {"compound": "O=C(O)CN(CCCN(CC(=O)O)CC(=O)O)CC(=O)O", "outcome": "inactive"},
      {"compound": "CCCCCCCC(OC)OC", "outcome": "inactive"},
      {"compound": "O=S(=O)(O)c1ccc2cc(O)ccc2c1", "outcome": "inactive"},
      {"compound": "CCCCCCCCCCCCCCCC(=O)OC", "outcome": "inactive"},
      {"compound": "CCCCc1ccc2ccccc2c1S(=O)(=O)O", "outcome": "inactive"}
    ]}
  ]
}
